# Bioassay records as filed in PubChem BioAssay.
# PAX8 reporter = PAX8 transcriptional activity inhibition | inhibition, % at 12.6 µM | actives 1.2% (n = 360,000) | RMG-I TPO-luciferase reporter, SteadyGlo, 24 h | AID 652154;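 active = mean replicate inhibition at least 60% with every replicate also reaching 60%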;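 also: luciferase light reporting Pax8 driven TPO promoter activity; plate controls were median of neutral control wells for no effect and mitoxantrone controls for full effect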
# Shn3 3UTR inh = inhibitors of Schnurri-3 3'UTR reporter in osteoblasts; Clone20 osteoblast Shn3 3'UTR firefly luciferase, 24 h; inhibition, % at 12.5 µM; actives 0.52% (n = 360,000); AID 588674;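 active = mean inhibition of at least 75% with every replicate also reaching 75%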;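 also: 0% = median of neutral control wells and 100% = pilot-screen positive control compound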
# EBV LMP1 NFkB = reduces LMP1-driven NF-kappaB luciferase signal; LMP1-induced NF-kappaB luciferase reporter cells, luminescence; inhibition, % at 12.5 µM; actives 0.69% (n = 350,000); in the data active = inhibition above about 41%;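 also: 0% = neutral control wells and 100% = reference inhibitor control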
# Glyco luc inh = N-linked glycosylation inhibition; D54 ERlucT glycosylation luciferase reporter, 24 h; percent of 100 nM tunicamycin response; reporter increase, % at 12.5 µM; actives 0.23% (n = 360,000); AID 588692;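 active = mean luciferase reporter signal, scaled so untreated is 0 and the glycosylation-blocking control 100, at or above a set limit in every replicate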;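 also: luciferase carries N-glycosylation sites so blocking glycosylation raises the light; 0% = median of neutral control wells and 100% = median of 100 nM tunicamycin wells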
# NSD2 HMT inh = blocks human histone methyltransferase NSD2; inhibition, % at 12.5 µM; AID 743445; NSD2 peptide methylation, AlphaScreen, 120 min; O96028; actives 0.54% (n = 310,000); in the data active = inhibition above about 50%
# Target sequence (O96028 whole entry, looked up): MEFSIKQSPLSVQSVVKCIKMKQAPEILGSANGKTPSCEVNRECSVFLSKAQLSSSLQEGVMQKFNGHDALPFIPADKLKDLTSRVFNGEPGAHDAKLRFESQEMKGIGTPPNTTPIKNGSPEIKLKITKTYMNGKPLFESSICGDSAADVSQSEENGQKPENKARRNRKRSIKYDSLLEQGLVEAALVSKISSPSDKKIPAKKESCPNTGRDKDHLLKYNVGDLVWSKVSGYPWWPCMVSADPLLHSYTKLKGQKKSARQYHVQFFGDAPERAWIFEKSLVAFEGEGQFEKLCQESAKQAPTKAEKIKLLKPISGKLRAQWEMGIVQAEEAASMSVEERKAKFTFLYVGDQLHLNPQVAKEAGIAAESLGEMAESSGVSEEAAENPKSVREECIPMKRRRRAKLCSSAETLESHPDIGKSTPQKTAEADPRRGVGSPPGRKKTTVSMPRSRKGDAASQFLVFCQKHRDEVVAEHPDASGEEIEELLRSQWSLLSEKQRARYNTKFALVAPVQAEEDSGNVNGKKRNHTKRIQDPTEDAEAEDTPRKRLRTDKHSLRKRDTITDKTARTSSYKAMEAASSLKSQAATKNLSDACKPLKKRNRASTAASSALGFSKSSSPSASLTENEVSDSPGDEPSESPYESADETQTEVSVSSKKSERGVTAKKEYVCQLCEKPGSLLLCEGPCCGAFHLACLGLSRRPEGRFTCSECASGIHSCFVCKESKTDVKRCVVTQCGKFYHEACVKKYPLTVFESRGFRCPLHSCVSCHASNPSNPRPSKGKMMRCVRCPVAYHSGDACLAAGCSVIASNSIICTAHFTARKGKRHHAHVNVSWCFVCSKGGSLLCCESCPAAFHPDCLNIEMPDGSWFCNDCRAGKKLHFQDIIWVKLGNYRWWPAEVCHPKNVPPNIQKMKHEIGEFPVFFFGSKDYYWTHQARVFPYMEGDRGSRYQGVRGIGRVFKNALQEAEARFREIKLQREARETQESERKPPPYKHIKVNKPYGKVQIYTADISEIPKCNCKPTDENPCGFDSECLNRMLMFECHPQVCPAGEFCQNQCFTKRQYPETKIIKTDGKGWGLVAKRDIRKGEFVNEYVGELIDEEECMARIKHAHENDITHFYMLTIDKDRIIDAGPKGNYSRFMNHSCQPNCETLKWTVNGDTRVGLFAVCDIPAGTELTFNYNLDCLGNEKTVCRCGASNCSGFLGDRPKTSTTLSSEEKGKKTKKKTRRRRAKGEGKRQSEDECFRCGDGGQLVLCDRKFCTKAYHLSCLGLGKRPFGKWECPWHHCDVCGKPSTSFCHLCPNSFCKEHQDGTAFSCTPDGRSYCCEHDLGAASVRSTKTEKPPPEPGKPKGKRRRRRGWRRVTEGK
# HIV Env fusion = inhibitors of HIV Env-mediated cell fusion; actives 1.1% (n = 360,000); HeLa-JRFL Env/CEM21 cell fusion, luciferase; inhibition, % at 12.3 µM; AID 651610;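 active = mean replicate inhibition score of at least 50 and every replicate individually at or above 50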;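 also: 0% = plate neutral controls and 100% = maraviroc near 300 nM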
# AlphaScreen art = interferes with AlphaScreen signal, flagging NSD2 false positives | shares compounds with NSD2 HMT inh | actives 9.4% (n = 1,500) | AlphaScreen artifact counterscreen, preloaded methylated H4 peptide | AC35, µM (doses to about 10 µM), without a hit: at the highest dose activity change, negative = signal loss; call rule not given here
# Numbers without * were called inactive; . = no result shown; [ ] = another dose, or the depositor's remark. The list is not random: actives were taken first. Their share in the collection is about 2.8%.
SMILES,PAX8 reporter,Shn3 3UTR inh,EBV LMP1 NFkB,Glyco luc inh,NSD2 HMT inh,HIV Env fusion,AlphaScreen art
Cc1cccc(-n2c(O)c(/C=C3/C(c4ccccc4)=Nc4ccccc43)c(=O)[nH]c2=O)c1,-6,4,2,21,.,92*,.
CCC(C)C1NC(=O)C2CCCN2C(=O)C(CC(C)C)OC(=O)CCNC(=O)C(C)N(C)C(=O)C(C(C)C)N(C)C1=O (stereo unspecified),72*,72,-3,-8,1,14,.
O=C1NC(=O)C(=Cc2ccc(SC3CCCCC3)o2)C(=O)N1,-4,4,10,8,62*,-22,1%
COc1ccc(-n2nnnc2C(C2CC2)N2CCC(n3c(=O)[nH]c4ccccc43)CC2)cc1 (stereo unspecified),20,-30,.,1,.,-35,.
O=C(C1CC1)N1C[C@@H]2N[C@H](C1)[C@@H]2c1ccc(-c2ccncc2)cc1,85*,.,.,.,.,.,.
O=C(C1CC1)N1C[C@@H]2N[C@H](C1)C2c1ccc(-c2cncnc2)cc1 (stereo partly specified),8,.,.,.,.,.,.
COC(=O)[C@H]1[C@H](CO)[C@H]2Cn3c(ccc(-c4cccc(F)c4)c3=O)[C@@H]1N2Cc1ccncc1,3,.,.,.,.,.,.
C/C=C/c1ccc([C@@H]2[C@@H](CO)N3CCCCN(C(=O)Cc4ccncc4)C[C@@H]23)cc1,-1,.,.,.,.,.,.
O=c1[nH]c(=S)[nH]c(O)c1N=Nc1cc(S(=O)(=O)Nc2ccc(Cl)cc2)ccc1Cl,6,-25,3,1,66*,-8,-9%
O=C1NCN(c2ccccc2)C12CCN(C(c1ccccc1)c1nnnn1-c1ccc3c(c1)OCCO3)CC2 (stereo unspecified),15,-3,.,2,.,-282,.
O=C(CSC1c2ccccc2-c2ccccc21)N/N=C/c1ccc(C(=O)O)cc1,0,11,4,0,1,-37,.
C[n+]1c(-c2ccccc2)c2cc(N)ccc2c2ccc(N)cc21,96*,67,0,-16,.,31,.
C=CCCC[C@@H]1OC(=O)CNC(=O)C([C@@H](C)CC)NC(=O)[C@@H]2CCCN2C(=O)C([C@@H](C)CC)OC(=O)[C@H](Cc2ccccc2)N(C)C(=O)[C@H](C(C)C)NC(=O)C1(C)C (stereo partly specified),55,5,.,-5,.,28,.
C/C=C/c1ccc(C2[C@@H]3CN(Cc4nccs4)C[C@H]2N3)cc1 (stereo partly specified),-9,.,.,.,.,.,.
CCc1ccc(N2C(=O)NC(=O)/C(=C\C=C\c3ccco3)C2=O)cc1,42,39,-8,46*,54*,-119,-7%
O=C(O)[C@H]1[C@H](CO)[C@H]2Cn3c(ccc(-c4ccncc4)c3=O)[C@@H]1N2C(=O)C1CC1,-4,.,.,.,.,11[16.7 µM],.
O=C(Cc1ccccn1)N1CCCCN2[C@@H](CO)[C@@H](c3ccc(-c4ccccc4F)cc3)[C@@H]2C1,99*,.,.,.,.,.,.
CC(=O)O[C@H]1CCC2C3CC[C@H]4[C@@H](O)[C@H](O)CC[C@]4(C)C3CC[C@@]21C (stereo partly specified),-4,96*,1,-15,1,4,.
CC12CC[C@H]3[C@@H](CCC4(O)C[C@H](O)CCC34/C=N/NC(=O)c3ccccc3Cl)C1(O)CCC2C1=CC(=O)OC1 (stereo partly specified),-16,-1,-11,2,.,-17,.
COc1cccc(C(c2nnnn2-c2ccc3c(c2)OCCO3)N2CCC(n3c(=O)[nH]c4ccccc43)CC2)c1OC (stereo unspecified),93*,87*,.,-7,.,22,.
Cc1ccccc1-n1c(O)c(/C=C2/C(c3ccccc3)=Nc3ccccc32)c(=O)[nH]c1=O,-37,-14,-9,18,40,25,.
CN1CCN(c2ncnc3c2cnn3C)CC1,4,12,6,0,76*,6,-4%
CC1(C)CC(=O)C2=C(C1)NC(=O)C21C(C(=O)OC(C)(C)C)=C(N)Oc2ccc(Br)cc21 (stereo unspecified),.,-6,-4,-2,62*,-44,-5%
CC(=O)[C@H]1CCC2C3CC[C@H]4C[C@@H](O)CC[C@]4(C)C3CC[C@@]21C (stereo partly specified),-22,11,1,-5,-3,0,.
COCCNC(=O)c1c(NC(=O)c2ccco2)n(Cc2ccccc2)c2nc3ccccc3nc12,.,9,-5,1,113*,.,8%
SMILES,PAX8 reporter,Shn3 3UTR inh,EBV LMP1 NFkB,Glyco luc inh,NSD2 HMT inh,HIV Env fusion,AlphaScreen art
Cc1cc(/C=C2\C(=O)NC(=O)N(c3ccccc3F)C2=O)c(C)n1-c1cc(C(=O)O)cc(C(=O)O)c1,7,-13,1,0,62*,17,-2%
O=C(N/N=C/c1c(O)n(C2CCCCC2)c(=S)[nH]c1=O)c1ccccc1,10,-18,10,5,-2,-2,.
CC(C)n1c(=O)c(C=Nc2ccc(S(N)(=O)=O)cc2)c(O)n(Cc2ccco2)c1=O,-5,-3,3,2,67*,14,-4%
NS(=O)(=O)c1ccc(N=Nc2c(O)[nH]c(=S)[nH]c2=O)cc1,32,-15,3,0,3,13,.
Cc1cc(C)cc(N2C(=O)NC(=O)/C(=C\C=C\c3ccco3)C2=O)c1,66*,52,-30,56*,72*,.,-1%
CCCCn1c(=O)c(C=Nc2ccc(Cl)cc2)c(O)n(Cc2ccco2)c1=O,13,-4,-8,-3,.,25,.
N#Cc1cccc(-c2ccc([C@H]3[C@H](CO)N4CCCCN(C(=O)Cc5ccncc5)C[C@@H]34)cc2)c1,0,.,.,.,.,.,.
C/C=C/c1ccc([C@@H]2[C@H]3CN(C(=O)Cc4ccncc4)CCCCN3[C@H]2CO)cc1,-12,.,.,.,.,.,.
CNCCCc1ccccc1,1,-1,0,0,103*,-6,2%
CCCCn1c(NC(=O)c2ccc(Br)o2)c(C(=O)OCC)c2nc3ccccc3nc21,1,-7,-9,11,.,15,.
O=C(Cc1ccccn1)N1CCCCN2[C@H](CO)[C@@H](c3ccc(-c4ccc(F)cc4)cc3)[C@@H]2C1,-19,.,.,.,.,.,.
Cc1ccc(N2C(=O)NC(=O)/C(=C/c3cnn(-c4ccc(C)cc4)c3)C2=O)cc1,.,23,-4,1,51*,-19,-5%
Cc1ccc(N2C(=O)NC(=O)/C(=C/c3ccoc3)C2=O)cc1,-1,11,-5,1,90*,-3,-16%
CC(Cc1ccsc1)NCc1cn[nH]c1-c1ccc(F)cc1F (stereo unspecified),5,16,5,-3,1,63*,.
COc1ccc(-c2[nH]ncc2CNC(C)Cc2ccsc2)c(F)c1 (stereo unspecified),8,32,9,-1,1,44,.
CCCCn1c(NS(=O)(=O)c2ccccc2)c(C(=O)OCC)c2nc3ccccc3nc21,.,19,4,3,99*,.,-2%
